# From PubChem BioAssay
# Wnt act – Wnt/beta-catenin pathway activators, primary screen, cell-based, plate reader, single point; Wnt/beta-catenin reporter cell assay, activator; activation, % at 9.35 µM; actives 1.2% (n = 300,000); in the data active = activation above about 30%, passing the limit was not always enough; inconclusive = no clear call, values can overlap the other calls;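 note: 0% = neutral control wells and 100% = positive control wells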
# esBAF inh – Bmi1 luciferase reporter increase in mESCs, primary screen, esBAF inhibitor project, mouse ES cells, Bmi1 luciferase knock-in, single point. actives 2% (n = 350,000). 24 h; 100% = twice the neutral-well signal. reporter increase, % at 12.5 µM; in the data active = activation above about 40%; inconclusive = no clear call, values can overlap the other calls;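 note: 0% = median of the plate's neutral control wells and 100% = double that signal; a rise in the Bmi1 reporter signal indicates esBAF inhibition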
# FXN GAA850 act – FXN promoter activators, primary screen, cell-based, luciferase luminescence, HEK293 lucGAA850; AID 540364, 2011; actives 0.56% (n = 360,000); HEK293 lucGAA850 FXN promoter luciferase reporter, 24 h; percent of 10 µM SAHA response; activation, % at 6 µM;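 active = activation above the average of all compounds screened plus 3 SD, cutoff fixed separately per campaign, cut at about 7.5% in these data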;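 note: 0% = DMSO wells and 100% = 10 µM SAHA wells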
# MITF act – activators of MITF-driven TRPM1 promoter reporter, primary screen, cell-based, SK-MEL-5, luciferase, single point. SK-MEL-5 TRPM1-promoter luciferase, 24 h; % of positive control, neutral wells = 0. activation, % at 12.5 µM. actives 0.75% (n = 300,000). AID 588334, 2011;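 active = mean activation of at least 80% with every replicate also reaching 80%; inconclusive = mean reaches 80% but some replicate falls short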;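 note: 0% = neutral control wells and 100% = parthenolide positive control wells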
# Starred values were filed as active, the others as inactive; ? = inconclusive; nt = not tested or not shown. Most compounds without a hit are left out; they make up all but 2.8% or so of the library.
SMILES,Wnt act,esBAF inh,FXN GAA850 act,MITF act
O=C(COc1ccccc1Cl)Nc1ccc(Cl)cn1,52*,30,4,nt
c1ccc(-c2nnc(-c3ccccc3)nn2)cc1,50*,nt,1,nt
COc1ccc(-c2cn3c(C)c(C(=O)NCCN4CCOCC4)sc3n2)cc1,nt,56*,2,nt
CC(=O)N1[C@H](C(=O)NCc2ccc(F)cc2)[C@@H](CO)[C@@H]2Cn3c(cccc3=O)[C@@H]21,nt,-2,nt,nt
CN(C(=O)/C=C/c1ccccc1)C1CCS(=O)(=O)C1 (centres undefined),1,nt,-1,-5
CNC[C@@H]1OCCCC[C@H](C)Oc2ccc(NC(=O)Nc3ccccc3)cc2C(=O)N([C@H](C)CO)C[C@@H]1C,nt,1,nt,nt
C[C@@H]1CN([C@H](C)CO)C(=O)c2c(c3ccccc3n2C)-c2ccccc2CO[C@H]1CN(C)C(=O)Nc1ccc2c(c1)OCO2,nt,81*,nt,nt
COc1ccc(Cl)cc1NC(=S)NCc1ccccn1,25,nt,-1,-8
O=C(C[C@@H]1C=C[C@H](NS(=O)(=O)c2ccc(F)cc2)[C@@H](CO)O1)NCCc1ccncc1,nt,-3,nt,nt
C[C@H](CO)N1C[C@H](C)[C@@H](CN(C)S(=O)(=O)c2ccc(Cl)cc2)OCCCC[C@H](C)Oc2ccc(NS(C)(=O)=O)cc2C1=O,nt,-3,nt,nt
C[C@@H]1CCCCO[C@@H](CN(C)C(=O)NC2CCCCC2)[C@H](C)CN([C@@H](C)CO)C(=O)c2cc(NS(=O)(=O)c3ccc(F)cc3)ccc2O1,nt,7,nt,nt
O=C(Nc1ccc(-n2ccc(C(F)(F)F)n2)cc1)c1cccs1,23,32,4,123*
Nc1ccc(C(=O)OCc2nc3ccccc3[nH]2)cc1,nt,55*,-1,10
CCn1cnc2cc(NCc3ccc(Br)cc3)ccc21,36*,nt,nt,nt
O=C(C[C@H]1CC[C@H]2[C@@H](COC[C@H](O)CN2Cc2cccc(C(F)(F)F)c2)O1)NCCc1ccccc1,nt,0,nt,nt
CCCC(=O)Nc1ccc2oc(-c3cncc(Br)c3)nc2c1,-1,12,4,97*
C[C@@H]1CN([C@@H](C)CO)S(=O)(=O)c2ccc(C3=CCCCC3)cc2O[C@H]1CN(C)S(=O)(=O)c1ccc(F)cc1,nt,-1,nt,nt
CCCN1[C@@H]2c3ccc(-c4cccc(F)c4)c(=O)n3C[C@H]1[C@H](CO)[C@H]2C(=O)NCC,nt,-1,nt,nt
C[C@@H]1CN([C@H](C)CO)C(=O)c2cccc(NS(=O)(=O)c3cn(C)cn3)c2O[C@@H]1CN(C)C(=O)NC1CCCCC1,nt,-6,nt,nt
Cc1ccc(NC(=O)CNCc2cccs2)cc1Br,0,?,2,16
CO[C@H]1CN(C)C(=O)c2cc(NC(=O)NC(C)C)ccc2OC[C@H](C)N(Cc2ccc(-c3ccccn3)cc2)C[C@@H]1C,nt,142*,nt,nt
CC(OC(=O)/C=C/c1ccc2ccccc2n1)C(=O)N(C)c1ccccc1 (centres undefined),-26,47*,1,-9
O=C(c1cc(-c2ccc(Cl)c(Cl)c2)on1)N1CCCCCC1,22,59*,2,131*
c1ccc(-c2csc(N3CCCCCC3)n2)cc1,nt,43*,0,55
CC(C)(C)c1ccc(C(=O)NC(=S)Nn2cnnc2)cc1,10,44*,3,11
SMILES,Wnt act,esBAF inh,FXN GAA850 act,MITF act
CC(C)c1ccc(NC(=O)C(c2ccccc2)N2CC(=O)Nc3ccccc32)cc1 (centres undefined),15,66*,2,nt
CCCC#Cc1ccc2c(c1)O[C@@H](CN(C)C(C)=O)[C@H](C)CN([C@@H](C)CO)S2(=O)=O,nt,4,nt,nt
CCCCOc1ccc(C(=O)Nc2ccc3c(c2)OCO3)cc1,35*,42*,3,71
CCOc1ccc(C(=O)NC2CCCCCCC2)cc1,42*,nt,3,79
CC(C)NC(=O)N[C@@H]1CC[C@@H](CCNC(=O)C2CCOCC2)O[C@H]1CO,nt,3,nt,nt
O=C(CCn1cnc2ccccc21)N/N=C/c1ccccc1O,10,52*,0,20
CSc1ccccc1OCc1cc(C(=O)N2CCN(c3ncccn3)CC2)no1,1,38,3,30
O=[N+]([O-])c1ccc(N/N=C/c2cccnc2)cc1,4,34,-2,22
COC(=O)C1CCN(C(=O)c2oc3c(Cl)cc(C)cc3c2C)CC1,47*,26,7,45
COc1ccc(NC(=O)N(C)C[C@H]2OCCCC[C@@H](C)Oc3ccc(NC(=O)Nc4ccc(F)cc4)cc3C(=O)N([C@H](C)CO)C[C@@H]2C)cc1,nt,-1,nt,nt
Cc1ccc(C=NNc2ccc([N+](=O)[O-])cn2)cc1,6,nt,2,122*
NC(=O)COC(=O)c1ccc2c(c1)S(=O)(=O)c1ccccc1C2=O,-1,-3,0,-6
CN1CCN(c2ccc(NC(=S)NC(=O)/C=C/c3ccco3)cc2)CC1,0,45*,3,43
Cc1ccsc1C(=O)OCC(=O)N1C(C)CCCC1C (centres undefined),11,79*,2,27
Cc1ccc(CNc2ccc3c(c2)ncn3C(C)C)cc1,0,68*,7,89*
COC(=O)c1ccccc1OCCCOc1ccc(C=O)cc1OC,nt,70*,0,44
NC(N)=Nc1nc(C2COc3ccccc3O2)cs1 (centres undefined),53*,nt,6,51
COc1ccc(/C=N\Nc2ccccn2)c(OC)c1,14,52*,6,nt
O=C(CN(C(=O)c1cc2c(s1)CCC2)C1CCCC1)NCc1cccs1,50*,-1,3,-5
C#Cc1ccc2c(c1)COc1c3ccccc3nn1-2,27,10,4,18
CC(=O)Nc1ccc(C(=O)N/C(=C/c2ccccc2)C(=O)Nc2cccc(C(=O)O)c2)cc1,5,17,3,10
C[C@@H]1CN([C@@H](C)CO)C(=O)c2cccc(NC(=O)c3ccc(-c4nccs4)cc3)c2O[C@H]1CN(C)Cc1ccc2c(c1)OCO2,nt,12,nt,nt
Cc1cc(CN(C)C(=O)c2ccc3nc(Cc4ccccc4F)oc3c2)on1,18,nt,3,98*
C=C1CCC2C(C)(C)[C@@H](O)CC[C@@]2(C)[C@@H]1COc1ccc2ccc(=O)oc2c1 (some centres undefined),-1,-4,1,-3
O=C(Nc1ccccc1F)N1C[C@H]2[C@@H](c3ccccc31)[C@H](CO)N2C(=O)c1ccccc1F,nt,15,nt,nt
CCOC(=O)c1sc(-c2ccccc2)nc1C,?,nt,3,26
COc1cccc(-c2cc(C(=O)NCc3ccco3)no2)c1,-4,45*,3,63
O=C(C[C@@H]1C=C[C@H](NC(=O)C2CCC2)[C@H](CO)O1)NC1CCC1,nt,0,nt,nt
CN(CCOc1ccccc1)C(=O)c1ccc2c(c1)OCO2,-2,43*,4,68
